Reference: PubChem BioAssay (NCI)
Values joined by “and” are separate entries in the source; they are usually repeats but may differ in a detail not shown here. Equal entries are not always repeated. This is part of a sample that, as a whole, favours compounds with a hit. Of some 83,000 tested, about 20% had one in any assay.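 Values shown are percent growth following 48 h exposure of cells in 96-well plates to a single concentration of compound; below 10 was considered active.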 Values without a mark were called inactive. Active and inactive are the calls of the source.

System: HL-60(TB) leukemia
Assay: NCI-60 one-dose screen, 48 h (100 = growth as untreated, 0 = no growth, -100 = all killed)
Conditions: 10 µM unless noted

Row | Structure (SMILES) | growth
1 | Cc1cc(=O)[nH]c(O)c1C#N | 109% and 137%
2 | CC1(C)CCC(S(=O)(=O)c2ccc3c(c2)/C(=N\O)c2cc(S(=O)(=O)N4CCC(O)(c5cccc(C(F)(F)F)c5)CC4)ccc2-3)CC1 | -67.5% (active)
3 | COC(=O)c1ccccc1Br | 76.5%
4 | Fc1ccc(Nc2nc(NCCNc3ccnc4cc(Cl)ccc34)nc(N3CCOCC3)n2)cc1 | -6.82% (active)
5 | CC(=O)Nc1ccc(S(=O)(=O)Nc2cccc(-c3nc(-c4ccc(NC(=O)c5cccnc5)cc4Cl)no3)c2)cc1 | 24%
6 | Cc1nn(Cc2ccccc2)cc1C(=O)Nc1sc2c(c1C(N)=O)CCC(=O)C2 | -4.39% (active)
7 | Cc1cc(N=Nc2ccc(C)c(N=Nc3cc(C)c(N)cc3N)c2)c(N)cc1N | 99.9% and 82.5%
8 | COc1ccc(C2=CC(c3cc(OC)c(OC)c(OC)c3)NC(=O)N2)cc1OC (centres undefined) | 2.95% (active)
9 | CCCCCCCCCCCCCCCCCCNC(=O)[C@H]1CSC(c2cccs2)N1 (some centres undefined) | -67.5% (active)
10 | Cc1cc(N(CCCNc2ccnc3cc(Cl)ccc23)Cc2ccc3c(c2)OCO3)nc(N2CCOCC2)n1 | -69.7% (active)
11 | C/C=C/C(=O)OCCCCCCCCCCCC | 85.2%
12 | N#Cc1c(-c2cccs2)cc(-c2cccnc2)[nH]c1=O | 97.6%
13 | O=C(O)c1ccc(-c2nn(-c3ccc(C(=O)O)cc3)cc2/C=N/Nc2c(F)c(F)cc(F)c2F)cc1 | 96.5%
14 | CC(=O)c1cccc(NS(=O)(=O)c2cccc(C(=O)Nc3ccc(Br)cc3)c2)c1 | 48.7% [25 µM]
15 | N#C/C(=C/c1cc([N+](=O)[O-])ccc1Cl)C(N)=O | 91.7%
16 | Cc1[nH]nc2c(=S)[nH]c(=O)[nH]c12 | 89.2%
17 | O=C(c1ccccc1)c1ccc(-c2ccc(O)cc2)cc1 | 75.1%
18 | COc1cc(-c2csc(NC(=O)Nc3cccc(C(F)(F)F)c3)n2)cc(OC)c1OC | 44.6%
19 | COC(=O)C1=C(C(=O)ONCCN(C)C)C2C=CC1(C(Cc1ccccc1)Nc1ccc(F)cc1)O2 (centres undefined) | 35.8%
20 | COc1cccc(C(=O)NNc2nc(N3CCOCC3)nc(N3CCN(C(c4ccccc4)c4ccccc4)CC3)n2)c1 | 76.4%

Row | Structure (SMILES) | growth
21 | c1ccc(Cc2nn3cc(-c4ccccc4)nc3s2)cc1 | 68%
22 | COc1ccc2cc(C(=O)c3coc4ccc(O)cc34)ccc2c1 | 73.2%
23 | O=C(O)c1ccc(CNS(=O)(=O)c2ccc3ccccc3c2)cc1 | 68.1%
24 | O=c1c(Br)ccc(Br)cc1Br | -58.8% (active)
25 | COc1ccc2c(c1)c1nc3cc(C)c(C)cc3nc1n2CCN(C)C | -26.4% (active)
26 | CC(C)(C)Nc1c(-c2cccs2)nc2ncccn12 | 66.6%
27 | O=C(NNC(=O)c1ccc(-n2cc(-c3ccccc3)nn2)cc1)Nc1ccccc1 | 95.4%
28 | COC(=O)/C(CCC=C(C)C)=C1\[C@@H](OC(C)=O)C[C@@]2(C)[C@H]1C[C@@H](O)[C@H]1[C@@]3(C)CC[C@H](NC(=O)c4cnccn4)[C@@H](C)[C@@H]3CC[C@@]12C | 99.5%
29 | O=C1NC(=O)C2(CCc3ccccc32)N1 (centres undefined) | 93.7% and 106%
30 | ClCC(Cl)C1CCC(Cl)C(Cl)C1 (centres undefined) | 89.6%
31 | NNC(=O)Nc1ccccc1 | 102%
32 | COc1cccc(C2C3=C(COC3=O)N(CCO)c3cc(OC)ccc32)c1 (centres undefined) | -25.9% (active)
33 | CCOC(=O)c1c(C)oc(C)c(C(=O)OCC)c1=O | 247% and 61.2%
34 | C/C(=N\O)c1ccc(NC(=O)CSc2nnc(-c3ccccc3)n2-c2ccccc2)cc1 | 90.4%
35 | CC1=C(CCC(C)N(C)Cc2ccc(OCCCN3CCCC3)cc2)C(C)(C)CCC1 (centres undefined) | 24.6%
36 | COc1cc(/C=C\c2cc(/C=C\c3ccc(O)c(OC)c3)n(C(=O)Nc3ccc(C(F)(F)F)cc3)n2)ccc1O | 15.2%
37 | COc1ccc(C2=CC(c3ccc(Oc4ccnc5cc(Cl)ccc45)c(OC)c3)c3c(nc(OC)[nH]c3=O)N2)cc1 (centres undefined) | 85.7%
38 | O=[N+]([O-])c1ccc2[nH]cc(-c3c4ccccc4cc4[nH]c5ccc([N+](=O)[O-])cc5c34)c2c1 | 11.7%
39 | CC(=O)OC[C@]1(C)C=C2C(=O)[C@](C)(O)C3(CC3)C(C)=C2[C@H]1OC(C)=O | 96.4%
